# High-throughput results from PubChem BioAssay.
# Pf Dd2 inh: inhibitors of Plasmodium falciparum Dd2 growth; P. falciparum Dd2 growth, SYBR Green, 72 h; Potency, µM (top dose mostly 28.9 µM), for the others: top-dose activity, negative = inhibition, hits mostly inhibitors; actives 4.3% (n = 120,000); AID 1347417; active means well fitted inhibition curve with a large enough effect;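 further: plate controls were DMSO vehicle for no effect and reference drug for full effect; nearly all actives have a fitted effect of over 65% in size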
#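 Readout: SYBR Green fluorescence, 485 nm excitation, 535 nm emission, after ~16 h lysis at 37C. Before that, Dd2-infected red cells (2.5% hematocrit) grew 72 h with compound, 29 uM top final concentration.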
# An asterisk follows results filed as active; i = inactive; [ ] = another dose, or the depositor's remark. The entries come from a sample that favours hits as a whole. Potency means the concentration at half of the fitted maximal effect.
SMILES,Pf Dd2 inh
CCc1noc(C)c1C(=O)N1CCc2c(nc(-c3ccccn3)[nH]c2=O)C1,-12.6%
Cc1cccc(Cn2nnc(C(=O)Nc3cc(C)ccc3C)c2N)c1,2µM*
COC(=O)c1ccc2nc(C[C@@H]3C[C@@H](C(C)C)[C@H](CNCc4ccc(NC(C)=O)cc4)C=C3C)[nH]c2c1,-6.5%
CSc1ccc(-c2ccc3c(c2)C(=O)N2CCN(C(=O)CCC(=O)O)C[C@H]2C(=O)N3)cc1,42.0%
CC1=C[C@@H](CNC(=O)c2ccco2)[C@H](C(C)C)C[C@H]1CC(=O)N(C)Cc1ccccc1,-7.7%[44.1 µM]
CCC(O)c1nc2ccccc2n1Cc1cccc(Cl)c1 (configuration not stated),-22.8%
O=C1NCCCCCCN(Cc2cccc(OC(F)(F)F)c2)[C@H]2CCC[C@@H]12,7.08µM*
O=C(c1cc2c(Cl)nc3ccccc3c2s1)N1CCCCC1,11.5%
CC(=O)NCCC1CCN(C(=O)Nc2ccc(C)cc2)CC1,-12.5%
Cc1cnccc1CN(C)Cc1ccc2c(C)cc(=O)oc2c1,-28.4%
O=C(NCCc1cnccn1)[C@H]1CNC[C@@H](C(=O)N2CCOCC2)C1,1.7%
Cn1cc(CNc2ccc(-c3nc(CCCc4ccccc4)no3)cn2)cn1,-19.9%
Cc1c(C(C)NC(=O)CO)cnn1-c1cccc2ccccc12 (configuration not stated),-0.4%
COCc1cc(C[C@@H]2CC[C@H](O)[C@@H](CNC(=O)C(C)(C)C)O2)no1,36.0%[44.1 µM]
N#Cc1ccc(CN2CCC3(CC2)COCCN3C(=O)OCc2ccccc2)cc1,i
COc1ccc(-c2nc(-c3ccccc3)nc3c2CN(C(=O)c2ccccc2C)CC3)cc1,10µM*
COc1ccc(C(=O)N2CCC(N3C(=O)C4(CCCC4)C3c3ccccc3)CC2)cc1 (configuration not stated),-11.4%
NC(=O)C1CCN(c2ncncc2-c2nc(-c3ccccc3)no2)CC1,-20.5%
Cc1cccc(Oc2coc3cc(OCC(=O)NC4CCCCC4)ccc3c2=O)c1,10µM*
O=C(Nc1ccc(S(=O)(=O)N(Cc2ccccc2)c2ccccc2)cc1)c1ccc(F)cc1,69.1%
c1cncc(CN2CCC[C@H]2c2nc(-c3ccc(-n4ccnc4)nc3)no2)c1,8.91µM*
CC(C)Cc1cc(C(=O)N[C@H](C2CCNCC2)C2CC(O)C2)nc(N)n1 (some centres not stated),2.6%
COc1cc(CNC(=O)[C@H]2CCC[C@H]2NC(=O)c2ccncc2)cc(OC)c1,-5.6%
O=C1NCc2ccccc2CC12CCN(Cc1cnc3ccccc3c1)C2 (configuration not stated),-20.0%
CCCSCCCNC(=O)C1CCN(C(=O)c2cc3sccc3n2C)CC1,14.1µM*
SMILES,Pf Dd2 inh
COc1ccc(CCNC(=O)C2CC(=O)N(CCc3ccccc3)C2)cc1OC (configuration not stated),70.4%
Cc1ccc(F)cc1-c1cccc(CCOc2cnc3c(ccn3CC(=O)O)c2)c1,i
COc1ccccc1-c1ccnc(-c2nnc(C)n2Cc2ccncc2)c1,-23.8%[44.1 µM]
COCC(=O)NC[C@@H]1C=C(C)[C@H](Cc2nc3ccc(F)cc3[nH]2)C[C@H]1C(C)C,12.6µM*
CCc1nc2c(c(-c3ccc(Cl)cc3)n1)CCN(C(=O)c1ccccn1)CC2,-3.1%
CCOCCCNC(=O)N1CCC2(CC1)CC(N1CCOCC1)CCO2 (configuration not stated),59.7%
Cc1ccc(CNC(=O)c2ccc3c(c2)N(Cc2ccccc2F)C(=O)c2ccccc2S3(=O)=O)cc1,i
Cc1ccc(-c2nnc([C@H]3CCN(Cc4ncc[nH]4)C3)o2)cc1,i
O=C1CCN(C(=O)[C@@H]2CCCN2S(=O)(=O)c2ccc3c(c2)CCC3)CCCCCCN1,i
O=C(N[C@H]1CCN2C(=O)c3cc(-c4ccccc4)ccc3NC(=O)[C@H]12)c1cccc(F)c1,-3.2%[44.1 µM]
O=C(c1nnc(CN2CCOCC2)n1Cc1ccccc1)N1CCC[C@@H]1c1ccc(Br)cc1,i
CCC1CCc2c(sc(NC(=O)C3c4ccccc4Oc4ccccc43)c2C(=O)OC)C1 (configuration not stated),12.6µM*
Cc1ccc(CNC(=O)c2ccc3c(c2)N(C)C2CCCN2C3=O)cc1 (configuration not stated),i
CSc1ccc(CN2C(=O)C3(CCOCC3)CC2c2nnnn2C(C)(C)C)cc1 (configuration not stated),-13.4%
CCOc1cc(-c2ccc(OC(=O)c3ccccc3Cl)c(OC)c2)cc(=O)c2c(C)oc(C)c12,-11.5%
O=C(O)c1ccc(NCc2nc3c(n2Cc2ccccc2)C(=O)N(Cc2cccc(Cl)c2)CCN3)cc1,-0.8%
COc1ccc(-n2nc(C3CCN(C(=O)c4ccccc4)CC3)[nH]c2=O)cc1,-21.3%
CC1CCCCN1Cc1c(O)ccc2c(=O)c(-c3ccc(Cl)cc3)coc12 (configuration not stated),2.24µM*
COc1ccccc1-c1nc(C(=O)N2CCOCC2)n2ccccc12,-21.6%
O=C(CC1(O)C(=O)N(CCc2ccccc2)c2ccc(Br)cc21)c1ccccc1O (configuration not stated),10µM*
CCOC(=O)c1ccc(NC(=O)CCCc2nc(-c3cc(OC)c(OC)c(OC)c3)no2)cc1,12.6µM*
Fc1cccc(-c2nnn3c2nc(NCCc2ccccc2)c2ccccc23)c1,19.2%
Cc1ccc(C#N)c(-c2cc(NCc3cccnc3)nc3[nH]ccc23)n1,-23.6%
COc1ccc(CNS(=O)(=O)c2cc3c(cc2Cl)NC(=O)CO3)cc1,38.0%[0.594 µM]
CC(C)Cc1cc(C(=O)N2CC(OCc3ccc(F)cc3)C2)on1,2.1%
SMILES,Pf Dd2 inh
Cc1ccccc1NC(=O)c1c(C)oc2ccc(O)c(CN3CCCCCC3)c12,2.51µM*
CCOC(=O)c1cccc(NC(=O)C2CCCN(S(=O)(=O)c3cc(Br)cc4c3N(C(=O)CC)CC4)C2)c1 (configuration not stated),-23.3%
COc1ccc(C(=O)N[C@H]2CC[C@]3(C)CCC([C@H](C)C(=O)NCc4ccccc4OC)[C@H](O)[C@H]3[C@@H]2C)cc1 (some centres not stated),i
Cc1ccc(S(=O)(=O)Cc2ccc(C(=O)N3CCN(c4cccc(C)c4C)CC3)o2)cc1,-10.0%
COc1ccc(C2=NOC3(CCN(Cc4cccc5ccccc45)C3)C2)cc1 (configuration not stated),i
COC(=O)[C@@H]1Cc2c([nH]c3ccccc23)[C@H]2C[C@@H](NCCNC(C)=O)C[C@@H](c3ccccc3F)N21,-7.4%
Cn1cc(-c2cnc3[nH]cc(CC(=O)NCc4ccncc4)c3c2)cn1,3.98µM*
c1ccc(Cn2cnnc2CC2CCNCC2)cc1,i
Cc1cc(C)n(CC(=O)NCC(=O)N2CCCCCCNC(=O)CC2c2ccccc2)n1 (configuration not stated),-2.2%
CCOc1ccccc1NC(=O)C1CN(S(=O)(=O)C2CC2)CC12CCCCC2 (configuration not stated),i
COCCn1ccnc1C1CCCN(c2ncnc3c2CCC3)C1 (configuration not stated),3.9%
